From PubChem BioAssay (NCATS)
Values without a mark were called inactive. Records with an inconclusive call do not appear. Entries that show only a call come without a potency. Calls of active or inactive are those of the source. Unless noted, calls come from the whole dose curve; as a rule, active = well fitted curve in the direction sought with a large enough effect; inconclusive = small, poorly fitted or top-dose-only effect, or another doubt; inactive = no such curve, though single readings can be large; an effect the other way counts as inactive or inconclusive.

What was measured:
[1] = qHTS assay for measurement of the activity of small molecule inhibitors on Zika virus induced Caspase-3 activity in human iPSC derived neural progenitor cells (hNPCs) (AID 1224857); note: nearly all actives have a fitted effect of over 65% in size
Outline: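 Human iPSC-derived neural progenitor cells pretreated 1 hr with compounds, then infected with Zika virus (2 FFU/cell) for 6 hours at 37 C. Caspase-3/7 measured by Caspase-Glo luminescence; % inhibition calculated from induction scaled to uninfected (0%) and infected (100%) wells.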

[2] = qHTS assay for measurement of the activity of small molecule inhibitors on Zika virus induced Caspase-3 activity in human astrocytoma cells (AID 1224859)
Outline: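 SNB-19 astrocytoma cells, 250/well, pretreated 1 h with compounds, then Zika virus at 2 FFU/cell for 6 h at 37 C; Caspase-Glo 3/7 luminescence after 30 min; percent inhibition normalised to uninfected and infected controls.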

[3] = qHTS assay to identify small molecule inhibitors of chordoma cells - UCH-1 (AID 1259355); note: nearly all actives have a fitted effect of over 55% in size
Outline: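 A 48hr growth-inhibition format: each drug tested at 15 concentrations together with added auranofin, camptothecin, doxorubicin, rubitecan and topotecan, with cell viability quantified as CellTiter-Glo luminescence.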

[4] = qHTS assay to identify small molecule inhibitors of chordoma cells - UCH-2 (AID 1259356); note: series mostly up to about 46 µM
[5] = P-glycoprotein substrates identified in KB-8-5-11 adenocarcinoma cell line, qHTS therapeutic library screen (AID 1346987); note: nearly all actives have a fitted effect of over 65% in size; note: potency is the fitted concentration of half-maximal effect
Outline: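 Compounds are pinned in dose-response onto KB-8-5-11 cells (500 cells/well, colchicine-free medium) and left 72 h at 37 degree C. CellTiter-Glo luminescence then yields AC50 values.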

[6] = Natriuretic polypeptide receptor (hNpr1) antagonism - Pilot counterscreen GloSensor control cell line (AID 1347045; calls by dose curve; note: series mostly up to about 38 µM)
Outline: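 Control counterscreen: luciferase cGMP-biosensor HEK293 cells (no Npr1) received compound for 30 min at room temperature after GloSensor substrate loading. Luminescence was measured before and 20 min after soluble guanylyl cyclase activation by 50 uM nitroprusside.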

[7] = NS1 protein of Zika virus - qHTS assay to identify small molecule inhibitors in human HEK 293 cells (AID 1347053); note: series mostly up to about 46 µM; nearly all actives have a fitted effect of over 55% in size
Outline: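 TR-FRET signal from two anti-ZIKV NS1 antibodies quantified NS1 in HEK 293 cells 24 h after MR766 infection at MOI = 0.5; compounds were added 1 h before virus. Uninfected cells and infected cells defined the NS1 normalization range.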

SMILES | outcome [1] | outcome [2] | Potency [3] | Potency [4] | Potency [5] | outcome [6] | Potency [7]
CC(=O)O[C@H]1C[C@@H]2CC[C@@H]3[C@H](CC[C@@]4(C)[C@H]3C[C@H]([N+]3(C)CCCCC3)[C@@H]4OC(C)=O)[C@@]2(C)C[C@@H]1[N+]1(C)CCCCC1 | inactive | inactive | inactive | inactive | inactive | inactive | inactive
CC(C)NC[C@@H](O)COc1cccc2ccccc12 | inactive | inactive | inactive | inactive | inactive |  | inactive
N[C@@H](Cc1cnc[nH]1)C(=O)O | inactive | inactive | inactive | inactive | inactive | inactive | inactive
CCOC(=O)[C@H](CCc1ccccc1)N[C@@H](C)C(=O)N1Cc2ccccc2C[C@H]1C(=O)O | inactive | inactive | inactive | inactive | inactive |  | inactive
CCN(CC)CCNC(=O)COc1ccc(Cl)cc1 | inactive | inactive | inactive | inactive | inactive |  | inactive
C[C@]12CC[C@@H]3c4ccc(O)cc4CC[C@H]3[C@@H]1C[C@@H](O)[C@@H]2O | inactive | inactive | inactive | inactive | inactive |  | inactive
CC1(C)CCC(NC(=O)[C@@H](N)CCC(=O)O)CC1 | inactive | inactive | inactive | inactive | inactive |  | inactive
COc1cc2c(cc1OC)C(C(C(=O)N(CCc1ccc(OC)c(OC)c1OC)CCc1ccc(OC)c(OC)c1OC)c1ccccc1)=NCC2 (stereo not drawn) | inactive | inactive | inactive | inactive | 9.2 µM (active) |  | inactive
Cc1c(C(N)=O)cc([N+](=O)[O-])cc1[N+](=O)[O-] | inactive | inactive | inactive | inactive | inactive |  | inactive
Oc1c(Cl)cc(Cl)cc1Sc1cc(Cl)cc(Cl)c1O | inactive | inactive | inactive | inactive | 4.61 µM (active) |  | inactive
C[C@]12CC[C@@H]3c4ccc(O)cc4CC[C@H]3[C@@H]1CC[C@@H]2O | inactive | inactive | inactive | inactive | 6.51 µM (active) |  | inactive
C#C[C@]1(OC(C)=O)CC[C@H]2[C@@H]3CCC4=C[C@@H](OC(C)=O)CC[C@@H]4[C@H]3CC[C@@]21C | inactive | inactive | inactive | inactive |  |  | inactive
CN1C(CCl)Nc2cc(Cl)c(S(N)(=O)=O)cc2S1(=O)=O (stereo not drawn) | inactive | inactive | inactive | inactive |  |  | inactive
CCN1CCC[C@H]1CNC(=O)c1c(OC)ccc(Br)c1OC | inactive | inactive | inactive | inactive |  |  | inactive
CC(C)(Oc1ccc(Cl)cc1)C(=O)O | inactive | inactive | inactive | inactive |  |  | inactive
CCCCCCCCCCCCCCCCOP(=O)([O-])OCC[N+](C)(C)C | inactive | inactive | inactive | inactive |  |  | inactive
C[C@@H](CN(C)C)CN1c2ccccc2Sc2ccccc21 | inactive | inactive | inactive | inactive |  |  | inactive
COC1=CC(=O)C[C@@H](C)[C@]12Oc1c(Cl)c(OC)cc(OC)c1C2=O | inactive | inactive | inactive | inactive |  |  | inactive
C#C[C@]1(O)CC[C@H]2[C@@H]3CCc4cc(OC5CCCC5)ccc4[C@H]3CC[C@@]21C | inactive | inactive | inactive | inactive |  |  | inactive
CC(=O)CC(c1ccc([N+](=O)[O-])cc1)c1c(O)c2ccccc2oc1=O (stereo not drawn) | inactive | inactive | inactive | inactive |  |  | inactive
CC(Cc1cccc(C(F)(F)F)c1)NCCOC(=O)c1ccccc1 (stereo not drawn) | inactive | inactive | inactive | inactive |  |  | inactive
NCCCC[C@H](N[C@@H](CCc1ccccc1)C(=O)O)C(=O)N1CCC[C@H]1C(=O)O | inactive | inactive | inactive | inactive |  |  | inactive
CCCCOc1ccc(OCCCN2CCOCC2)cc1 | inactive | inactive | inactive | inactive |  |  | inactive
OC[C@@H](O)[C@@H](O[C@@H]1O[C@H](CO)[C@H](O)[C@H](O)[C@H]1O)[C@H](O)[C@@H](O)CO | inactive | inactive | inactive | inactive |  |  | inactive
CCCCCCCCCCCCCCNCCO | inactive | inactive | inactive | inactive |  |  | inactive
NC(=O)CC[C@@H]1NC(=O)[C@H](Cc2ccccc2)NC(=O)[C@H](Cc2ccc(O)cc2)NC(=O)CCSSC[C@@H](C(=O)N2CCC[C@H]2C(=O)N[C@@H](CCCN=C(N)N)C(=O)NCC(N)=O)NC(=O)[C@H](CC(N)=O)NC1=O | inactive | inactive | inactive | inactive |  |  | inactive
O=C(Nc1ccc(Cl)c(Cl)c1)C1CC1 | inactive | inactive | inactive | inactive |  |  | inactive
COc1ccc(/C=C/C(=O)c2ccc(OC)cc2OC)cc1 | inactive | inactive | inactive | inactive |  |  | inactive
O=C1OC(c2ccc(O)cc2)(c2ccc(O)cc2)c2ccccc21 | inactive | inactive | inactive | inactive |  |  | inactive
O=C(COc1ccc(Cl)cc1)N1CCN(Cc2ccc3c(c2)OCO3)CC1 | inactive | inactive | inactive | inactive |  |  | inactive
